Compound activity deposited in PubChem BioAssay by National Center for Advancing Translational Sciences (NCATS).
Tau fluor counter – counter-screen for tau fibril formation inhibitors; tau K18 P301L Alexa594 fluorescence, heparin fibrillization; Potency, µM (series often up to 57.7 µM), without a hit: top-dose activity change, negative = decrease; hit rate 0.93% among 280,000; AID 1463; further: potency means the concentration at half of the fitted maximal effect; nearly all actives have a fitted effect of over 55% in size
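Human K18 P301L tau (15 uM unlabeled plus 0.24 uM Alexa 594-labeled, final) in 100 mM sodium acetate pH 7 was mixed with compound and 20 uM heparin and incubated 6 hr at 37 C.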
Sfp inh – inhibitors of Bacillus subtilis Sfp phosphopantetheinyl transferase; Q9F4F7; Biochemical Sfp PPTase activity, qHTS; Potency, µM, for inactives: largest response in the series, negative = inhibition, hits mostly inhibitors; hit rate 3.5% among 310,000; AID 1490;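 further: the enzyme is Sfp with the accession as filed and its product quenches rhodamine fluorescence; potency means the concentration at half of the fitted maximal effect; 0% = enzyme reaction without inhibitor and -100% = no enzyme wells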
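With Hepes-Na pH 7.6 buffer containing 10 mM MgCl2, Sfp (15 nM) modified BHQ-2-YbbR (12.5 uM) using rhodamine-CoA (5 uM). Two reads 30 minutes apart at 525/598 nm yielded each well's rate.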
Tau FP inhib – blocks human tau fibril formation measured by polarization; P10636; K18 P301L tau heparin fibrillization, Alexa594 FP, 6 h; Potency, µM (top dose mostly 57.7 µM), inactives show at the top dose activity, negative = inhibition, hits mostly inhibitors; hit rate 0.39% among 280,000; AID 1468; further: potency means the concentration at half of the fitted maximal effect; nearly all actives have a fitted effect of over 55% in size
Target sequence (P10636 561-689 P618L limits assumed): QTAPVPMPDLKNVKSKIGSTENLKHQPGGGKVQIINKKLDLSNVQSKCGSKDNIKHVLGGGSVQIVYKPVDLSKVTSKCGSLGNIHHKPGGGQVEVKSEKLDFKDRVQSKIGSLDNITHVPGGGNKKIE
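Steps: dispense K18 P301L tau (15 uM plus 0.24 uM Alexa 594 tracer, final) in pH 7 sodium acetate; add compound; add heparin (20 uM final); incubate 6 hr, 37 C; add ThT (30 uM final); after 1 hr ambient, read FP.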
FBPA coupling cs – counter-screen for Giardia aldolase inhibitors: coupling enzyme system | AID 2472 | coupling enzyme system counterscreen, AmpLite Red fluorescence | hit rate 0.67% among 290,000 | activity change, negative = inhibition, % at 58.2 µM, hits read low; in the data active means activity change below about -30%
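Counterscreen of the coupled detection system alone, without aldolase: glyceraldehyde-3-phosphate coupling enzymes plus AmpLite Red readout. Compounds at 57.5 uM final, 10 min RT preincubation, 20 min RT reaction, fluorescence 525/598 nm.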
Tau ThT inhib – inhibitors of human tau fibril formation, thioflavin T binding | P10636 | recombinant tau K18 P301L (four-repeat tau fragment), heparin-induced fibrillization, ThT fluorescence | hit rate 2.1% among 270,000 | Potency, µM (titrated, usually from 57.4 µM), for the others: at the highest dose activity, negative = inhibition, usual class: inhibitors; further: potency means the concentration at half of the fitted maximal effect; nearly all actives have a fitted effect of over 55% in size
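K18 P301L tau (15 uM + 0.24 uM Alexa 594-tagged), heparin 20 uM, NaOAc pH 7, 6 h 37 C; ThT 30 uM, 1 h RT, ex 450/em 510 nm.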
JMJD2E inh – blocks human JMJD2E demethylase activity. B2RXH2. JMJD2E catalytic domain, FDH-coupled NADH fluorescence (FDH is formaldehyde dehydrogenase). Potency, µM (doses to about 57.1 µM), for the others: at the top dose activity change, negative = inhibition, most hits filed as inhibitors. hit rate 1.6% among 230,000. AID 2147; active means well fitted inhibition curve with a large enough effect, not every such curve was filed as active; inconclusive means small, poorly fitted or top-dose-only effect, or another doubt; inactive means no such curve, though single readings can be large or run the other way;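 further: potency means the concentration at half of the fitted maximal effect; 0% = wells with enzyme and -100% = buffer wells without enzyme; nearly all actives have a fitted effect of over 50% in size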
Target sequence (B2RXH2 1-337 limits assumed): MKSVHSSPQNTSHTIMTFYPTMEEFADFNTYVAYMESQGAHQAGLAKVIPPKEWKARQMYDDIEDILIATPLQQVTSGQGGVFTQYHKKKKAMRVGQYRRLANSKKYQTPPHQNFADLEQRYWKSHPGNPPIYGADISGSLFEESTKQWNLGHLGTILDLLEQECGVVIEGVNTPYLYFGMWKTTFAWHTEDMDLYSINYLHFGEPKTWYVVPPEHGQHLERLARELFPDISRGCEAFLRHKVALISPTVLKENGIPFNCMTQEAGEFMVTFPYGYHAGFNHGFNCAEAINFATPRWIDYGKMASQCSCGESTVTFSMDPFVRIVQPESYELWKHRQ
* = called active by the depositor; [ ] = remark or other dose. Hits are enriched below; roughly 5.3% of the tested compounds scored in any of these assays. Unless noted, the call rests on the fitted dose curve; in most records, active means well fitted curve in the direction sought with a large enough effect; inconclusive means small, poorly fitted or top-dose-only effect, or another doubt; inactive means no such curve, though single readings can be large; an effect the other way counts as inactive or inconclusive. Unless noted, on the % scale 0 is the no-effect control and ±100 the full control effect.

How did N#C/C(=C\c1ccc(-c2cc(Cl)ccc2Cl)o1)C(=O)Nc1ccccc1C(=O)O do in these assays?
Tau fluor counter: -7%; Tau FP inhib: -4%; Tau ThT inhib: 7.1µM*

How did COc1ccc(C2CC(=O)c3c(C)nc(N4CCN(C=O)CC4)nc3C2)c(OC)c1 (centres undefined) do in these assays?
Tau fluor counter: -16%; Tau FP inhib: -3%; Tau ThT inhib: -13%

How did C#CCN1C(=O)S/C(=C\c2ccc(-c3ccc(Cl)c(C(=O)O)c3)o2)C1=O do in these assays?
Sfp inh: -9%; FBPA coupling cs: 9

Results for O=C(c1ccco1)N1CCN(c2ncnc3c(-c4ccc(Cl)cc4)nsc23)CC1 ?
Sfp inh: inconclusive; FBPA coupling cs: -3

What do the screens show for `Cc1ccc(-c2c3c(nc4sc(C(N)=O)c(N)c24)CCCC3)o1`?
Tau fluor counter: -29%; Sfp inh: 32µM*; Tau FP inhib: -1%; FBPA coupling cs: -4; Tau ThT inhib: inconclusive; JMJD2E inh: -12%

What do the screens show for `COc1ccc(-n2c(N)c(C(=O)Nc3c(C)n(C)n(-c4ccccc4)c3=O)c3nc4ccccc4nc32)cc1`?
Tau fluor counter: -2%; Sfp inh: -4%; Tau FP inhib: 0%; FBPA coupling cs: -6; Tau ThT inhib: inconclusive; JMJD2E inh: inconclusive

Results for O=C1/C(=C\c2ccc(O)cc2)SC(=S)N1/N=C/c1ccc(O)cc1 ?
Tau fluor counter: inconclusive; Sfp inh: 0%; Tau FP inhib: 1%; FBPA coupling cs: 4; Tau ThT inhib: 5µM*; JMJD2E inh: 1%

How did O=c1c(-c2ccc(F)cc2)nc2cncnc2n1C1CC1 do in these assays?
Sfp inh: 15%; FBPA coupling cs: 2

How did Fc1ccc2[nH]c3c(N4CCc5ccccc5C4)ncnc3c2c1 do in these assays?
Tau fluor counter: inconclusive; Sfp inh: -2%; Tau FP inhib: -4%; FBPA coupling cs: 3; Tau ThT inhib: -6%; JMJD2E inh: inconclusive

What do the screens show for `Cc1noc(C)c1-c1nc(NCc2cccs2)c2ccccc2n1`?
Sfp inh: 71µM*; FBPA coupling cs: 1

What do the screens show for `CCc1ccc(NC(=O)c2sc(-n3nc(C)c(CCC(C)C)c3C)nc2C)cc1`?
Tau fluor counter: -16%; Tau FP inhib: 15%; Tau ThT inhib: inconclusive

Results for CCOC(=O)N1CCN(S(=O)(=O)c2cc([N+](=O)[O-])ccc2C)CC1 ?
Tau fluor counter: 5%; Sfp inh: 4%; Tau FP inhib: 6%; FBPA coupling cs: 1; Tau ThT inhib: 11%; JMJD2E inh: 3%

What do the screens show for `CCN1c2ccccc2-c2nc(SCC(=O)Nc3cccc(C(F)(F)F)c3)ncc2S1(=O)=O`?
Tau fluor counter: inconclusive; Tau FP inhib: 28µM*; Tau ThT inhib: 13%

What do the screens show for `Cc1nc(CCNC(=O)CC2C(=O)NCCN2Cc2ccccc2F)sc1C` (centres undefined)?
Tau fluor counter: -15%; Sfp inh: -8%; Tau FP inhib: -11%; FBPA coupling cs: -8; Tau ThT inhib: -15%; JMJD2E inh: -5%

How did O=C(CSc1ccc(-c2ccco2)nn1)N1CCCCCC1 do in these assays?
Tau fluor counter: -3%; Sfp inh: -58%; Tau FP inhib: 9%; FBPA coupling cs: 1; Tau ThT inhib: -7%; JMJD2E inh: inconclusive

Results for COc1ccccc1/C=C/C=N/n1c(-c2cc(C)[nH]n2)n[nH]c1=S ?
Tau fluor counter: -21%; Sfp inh: -21%; Tau FP inhib: -3%; FBPA coupling cs: 2; Tau ThT inhib: inconclusive; JMJD2E inh: inconclusive

Results for O=C(Oc1cc(Cl)ccc1Cl)c1ccc(N2CCOCC2)c([N+](=O)[O-])c1 ?
Tau fluor counter: inconclusive; Sfp inh: -3%; Tau FP inhib: -8%; FBPA coupling cs: -1; Tau ThT inhib: 16µM*; JMJD2E inh: -4%

Results for Cc1nc2ncccn2c1-c1csc(Nc2ccc(N(C)C)cc2)n1 ?
Tau fluor counter: inconclusive; Sfp inh: inconclusive; Tau FP inhib: -2%; FBPA coupling cs: -7; Tau ThT inhib: 13µM*; JMJD2E inh: -13%

How did CN(C)c1ccc(NC(=O)c2cnsn2)cc1 do in these assays?
Tau fluor counter: -21%; Sfp inh: -5%; Tau FP inhib: -2%; FBPA coupling cs: 1; Tau ThT inhib: 10µM*; JMJD2E inh: -21%

How did O=[N+]([O-])c1cccc(C(=S)N2CCN(c3ccccc3)CC2)c1 do in these assays?
Tau fluor counter: inconclusive; Sfp inh: 32µM*; Tau FP inhib: -3%; FBPA coupling cs: 2; Tau ThT inhib: inconclusive; JMJD2E inh: -21%

How did O=C(Oc1cccc(C(=S)N2CCOCC2)c1)c1cc([N+](=O)[O-])cc([N+](=O)[O-])c1 do in these assays?
Tau fluor counter: 20µM*[quencher]; Sfp inh: 0%; Tau FP inhib: -1%; FBPA coupling cs: -4; Tau ThT inhib: inconclusive; JMJD2E inh: -5%

Results for Cc1ccc(NC(=S)N(CCN(C)C)C(C)c2cccnc2)cc1 (centres undefined) ?
Tau fluor counter: -15%; Sfp inh: 12%; Tau FP inhib: 0%; FBPA coupling cs: 0; Tau ThT inhib: -10%; JMJD2E inh: -5%

What do the screens show for `COc1ccccc1NS(=O)(=O)c1cccc2cccnc12`?
Tau fluor counter: -6%; Sfp inh: 22%; Tau FP inhib: -4%; FBPA coupling cs: -10; Tau ThT inhib: -4%; JMJD2E inh: -5%

Results for O=C1NN(c2ccccc2)C(=O)/C1=C/c1ccc(Sc2ccc(Cl)cc2)o1 ?
Tau fluor counter: inconclusive; Sfp inh: -2%; Tau FP inhib: -17%; FBPA coupling cs: -1; Tau ThT inhib: 11µM*; JMJD2E inh: -11%

Results for Cc1cc(C)nc(SCc2csc(N)n2)n1 ?
Tau fluor counter: -6%; Sfp inh: 35µM*; Tau FP inhib: -3%; FBPA coupling cs: 1; Tau ThT inhib: -10%; JMJD2E inh: 8%

How did COc1cccc(/C=N/n2c(C3CCCCC3)n[nH]c2=S)c1O do in these assays?
Sfp inh: 79µM*; FBPA coupling cs: 2

Results for CCOc1ccc(N2C(=O)C3Sc4[nH]c(=O)sc4C(/C=C/c4ccccc4)C3C2=O)cc1 (centres undefined) ?
Tau fluor counter: inconclusive; Sfp inh: -25%; Tau FP inhib: -16%; FBPA coupling cs: -1; Tau ThT inhib: 14µM*; JMJD2E inh: -8%

How did Cc1cccc(N=C2NC(=O)/C(=C3/C(=O)N(C)c4ccccc43)S2)c1C do in these assays?
Tau fluor counter: inconclusive; Sfp inh: -14%; Tau FP inhib: 2%; FBPA coupling cs: 1; Tau ThT inhib: 10µM*; JMJD2E inh: 6%

Results for Cc1nc(N/N=C/c2ccccn2)sc1C ?
Tau fluor counter: -22%; Sfp inh: -10%; Tau FP inhib: 2%; FBPA coupling cs: -2; Tau ThT inhib: inconclusive; JMJD2E inh: 13µM*
